“And” between values parts separate entries of the source, which are not always exact repeats. Equal values may be shown once. Inconclusive results are not listed. The source made the active and inactive calls. Unless noted, calls come from the whole dose curve; as a rule, active = well fitted curve in the direction sought with a large enough effect; inconclusive = small, poorly fitted or top-dose-only effect, or another doubt; inactive = no such curve, though single readings can be large; an effect the other way counts as inactive or inconclusive.
Legend:
[1] = qHTS to identify inhibitors of the type 1 interferon - major histocompatibility complex class I in skeletal muscle: primary screen against the NCATS Mechanism Interrogation Plate v5.0 (MIPE) Libary (AID 1347411); note: nearly all actives have a fitted effect of over 65% in size; note: potency is the fitted concentration of half-maximal effect
Procedure, shortened: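 Seed engineered human myoblasts (HLA-B HiBit) in medium without dexamethasone containing 4 ng/ml IFN-beta; after 1 hr add compound titrations (top 46 uM final). Incubate 24 hrs at 37 C, lyse 10 min with HiBiT reagent, read luminescence.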

[2] = biological target: Calcium and integrin-binding protein 1 (Homo sapiens) (UniProt Q99828); test: Primary qHTS for Identification of Calcium Integrin Binding Protein 1 (CIB1) Competitor (AID 1508620);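 note: GST tagged CIB1 binding a fluorescein labelled alphaIIb integrin peptide tracer; top concentration of the series differs between compounds; % is set by controls: 0 for no effect and ±100 for the full control effect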
Procedure, shortened: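 CIB1-GST (1 uM final) and compound incubated 15 min at room temperature before adding FITC-alphaIIb peptide tracer (100 nM final). Competition for binding read by fluorescence polarization (ex 480, em 540) after another 15 min at room temperature.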

[3] = Primary qHTS for small molecule stabilizers of the endoplasmic reticulum resident proteome: Secreted ER Calcium Modulated Protein (SERCaMP) assay (AID 1508630); note: % is set by controls: 0 for no effect and ±100 for the full control effect
Procedure, shortened: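 The SH-SY5Y reporter protocol was run at 3 concentrations up to 38.3 uM (primary) or 11 concentrations (follow-up): 16 h compound, 100 nM thapsigargin for 4 h, then extracellular luciferase luminescence.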

[4] = biological target: Cytochrome P450 2D6 (Homo sapiens) (UniProt P10635); test: Cytochrome P450 family 2 subfamily D member 6 (CYP2D6) small molecule antagonists: luciferase biochemical (cell-free) qHTS assay (AID 1645840; active = well fitted curve in the direction sought with a large enough effect in the repeat runs; an effect the other way counts as inactive or inconclusive; note: nearly all actives have a fitted effect of over 55% in size; note: potency is the fitted concentration of half-maximal effect)
Procedure, shortened: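 P450-Glo CYP2D6 system: proluciferin substrate converted by enzyme to luciferin, read by luminescence proportional to activity. Enzyme-substrate mix with compound 10 min at room temperature, then NADPH regeneration 1 h before detection reagent.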

[5] = biological target: Cytochrome P450 2C9 (Homo sapiens) (UniProt P11712); test: Cytochrome P450 family 2 subfamily C member 9 (CYP2C9) small molecule antagonists: luciferase biochemical (cell-free) qHTS assay (AID 1645842; active = well fitted curve in the direction sought with a large enough effect in the repeat runs; an effect the other way counts as inactive or inconclusive; note: nearly all actives have a fitted effect of over 55% in size; note: potency is the fitted concentration of half-maximal effect)
Procedure, shortened: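 P450-Glo CYP2C9 system: proluciferin substrate with enzyme in mix containing 0.4% BSA, 10 min at room temperature, then NADPH regeneration solution added and incubated 1 h at 37C. Detection reagent stopped reaction; luminescence read after 20 min as RLU.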

[6] = Primary qHTS for inhibitors of nuclear receptor binding SET domain protein 2 (NSD2) in an isogenic RCH-ACV NSD2 p.E1099K mutant (9B) (AID 1645876); note: nearly all actives have a fitted effect of over 70% in size; note: potency is the fitted concentration of half-maximal effect
[7] = biological target: Protein phosphatase 1D (Homo sapiens) (UniProt O15297); test: RapidFire Mass Spectrometry qHTS Assay for Modulators of WT P53-Induced Phosphatase 1 (WIP1) (AID 1347424);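 note: amount of dephosphorylated VEPPL-S-QETFS peptide product formed by WIP1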; note: potency is the fitted concentration of half-maximal effect
Procedure, shortened: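 RapidFire mass spectrometry measured dephosphorylated peptide after 5 min room-temperature reaction of 2 uM VEPPL-pS-QETFS with 10 nM WIP1 (50 mM Tris-HCl pH 7.5, 30 mM MgCl2, 0.1 mM EGTA, BSA), following 1 hr compound preincubation; 1 uM isotope-labelled product standard.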

[8] = biological target: Protein phosphatase 1D (Homo sapiens) (UniProt O15297); test: Rhodamine-PBP qHTS Assay for Modulators of WT P53-Induced Phosphatase 1 (WIP1) (AID 1347425); note: % of control where 0% means no effect
Procedure, shortened: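 The read-out is the change in Rhodamine-PBP fluorescence (f1 - f0, ex 525/em 598 nm) as Pi is released, read each minute for 11 min. Final reaction: 5 nM WIP1, 10 uM phosphopeptide VEPPL-pS-QETFS, 10 uM Rh-PBP, 50 mM Tris-HCl pH 7.5, 30 mM MgCl2. Compound was preincubated with enzyme for 1 hour at room temperature.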

[9] = Primary qHTS for inhibitors of La Crosse Virus (LACV) - induced cell death in SH-SY5Y cells (AID 1508616);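 note: top concentration of the series differs between compounds; 0% = infected DMSO wells and 100% = uninfected DMSO wells; higher means more rescue of cells from virus-induced death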
Procedure, shortened: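 SH-SY5Y, 6000 cells/well; cpd via pin tool in DMSO; LACV 0.01 MOI; 6 d 37C 5% CO2; ATPLite, 5 min RT; luminescence normalized to ±virus DMSO controls.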

[10] = A High-Content qHTS Against Drug Library for the Identification of Small Molecules that Inhibit DYT1 Early Onset Primary Dystonia-Associated Cell Pathology (AID 1645839; calls by dose curve; note: potency is the fitted concentration of half-maximal effect)
Procedure, shortened: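 High-content imaging quantified EGFP-TorsinA mislocalization in HEK293-derived cells inducibly expressing DYT1 mutant torsinA, after 48 h exposure to compound given together with tetracycline induction. Cell count served as a toxicity channel alongside %pathology.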

[11] = Counterscreen qHTS for small molecule stabilizers of the endoplasmic reticulum resident proteome: GLuc-NoTag assay (AID 1508627);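 note: series mostly up to about 76 µM; 0% = thapsigargin alone and -100% = DMSO vehicle control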
Procedure, shortened: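 Counterscreen line: SH-SY5Y-GLuc-NoTag cells, treated with compound 19 hr before a 4 hr, 100 nM thapsigargin calcium depletion. Secreted Gaussia luciferase in the medium was measured by luminescence after coelenterazine was added (0.07x final), with cells unlysed.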

[12] = Confirmatory qHTS for small molecule stabilizers of the endoplasmic reticulum resident proteome: Secreted ER Calcium Modulated Protein (SERCaMP) assay (AID 1508628); note: series mostly up to about 76 µM; % is set by controls: 0 for no effect and ±100 for the full control effect; nearly all actives have a fitted effect of over 40% in size
Procedure, shortened: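 Reporter secretion upon ER calcium depletion (100 nM thapsigargin, 4 h, 37C) is measured as medium luminescence with coelenterazine, after 16 h compound pretreatment of SH-SY5Y-GLuc-SERCaMP cells; primary at three concentrations up to 38.3 uM, follow-up at 11 (up to 76.6 uM).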

[13] = Cell Viability qHTS for small molecule stabilizers of the endoplasmic reticulum resident proteome (AID 1508629); conditions: cell viability counter-screen, 100 nM thapsigargin for final 4 h;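 note: human SH-SY5Y neuroblastoma cells carrying the GLuc-SERCaMP reporter; compound exposure about 46 h in total before the viability read; % is set by controls: 0 for no effect and ±100 for the full control effect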
[14] = biological target: Calcium and integrin-binding protein 1 (Homo sapiens) (UniProt Q99828); test: Confirmatory qHTS for Identification of Calcium Integrin Binding Protein 1 (CIB1) Competitor (AID 1508617); note: % is set by controls: 0 for no effect and ±100 for the full control effect; nearly all actives have a fitted effect of over 65% in size
Procedure, shortened: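 Compounds at up to 114 uM final met 1 uM GST-tagged CIB1 for 15 min at room temperature (HEPES pH 7.4, 5 mM CaCl2). FITC-labelled alphaIIb peptide, 100 nM, added; polarization read after 15 min more.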

[15] = biological target: N-terminal Xaa-Pro-Lys N-methyltransferase 1 (Homo sapiens) (UniProt Q9BV86); test: Confirmatory qHTS for Inhibitors of N-terminal methyltransferase 1 (NTMT1): MTaseGlo Assay (AID 1645874);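 note: luminescence from SAH made as NTMT1 methylates SPKRIA peptide using SAM; series mostly up to about 100 µM; 0% = DMSO control and -100% = no-enzyme control; nearly all actives have a fitted effect of over 65% in size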
Procedure, shortened: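 MTase-Glo luminescence measured SAH formed by 125 nM NTMT1 from 100 uM SAM and 1 uM SPKRIA peptide over 30 min at room temperature, following 15 min compound preincubation. Percent inhibition against no-enzyme and DMSO controls gave 4-parameter Hill fits.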

Chain of Cytochrome P450 2D6 (Homo sapiens) (P10635 whole entry, looked up): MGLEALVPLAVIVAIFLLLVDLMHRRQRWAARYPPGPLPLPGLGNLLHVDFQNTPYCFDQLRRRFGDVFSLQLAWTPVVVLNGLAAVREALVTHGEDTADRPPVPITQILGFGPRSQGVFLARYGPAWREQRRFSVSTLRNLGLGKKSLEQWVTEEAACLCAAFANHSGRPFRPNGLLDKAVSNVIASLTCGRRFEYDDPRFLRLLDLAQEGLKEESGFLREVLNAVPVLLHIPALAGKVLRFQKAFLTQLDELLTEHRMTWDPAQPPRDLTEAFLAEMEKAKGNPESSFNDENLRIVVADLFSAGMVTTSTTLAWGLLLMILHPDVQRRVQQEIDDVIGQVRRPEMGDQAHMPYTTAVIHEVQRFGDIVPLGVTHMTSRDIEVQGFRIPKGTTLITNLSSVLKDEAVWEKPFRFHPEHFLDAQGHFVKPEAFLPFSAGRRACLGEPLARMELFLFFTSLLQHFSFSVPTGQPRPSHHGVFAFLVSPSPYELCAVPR
Chain of Cytochrome P450 2C9 (Homo sapiens) (P11712 whole entry, looked up): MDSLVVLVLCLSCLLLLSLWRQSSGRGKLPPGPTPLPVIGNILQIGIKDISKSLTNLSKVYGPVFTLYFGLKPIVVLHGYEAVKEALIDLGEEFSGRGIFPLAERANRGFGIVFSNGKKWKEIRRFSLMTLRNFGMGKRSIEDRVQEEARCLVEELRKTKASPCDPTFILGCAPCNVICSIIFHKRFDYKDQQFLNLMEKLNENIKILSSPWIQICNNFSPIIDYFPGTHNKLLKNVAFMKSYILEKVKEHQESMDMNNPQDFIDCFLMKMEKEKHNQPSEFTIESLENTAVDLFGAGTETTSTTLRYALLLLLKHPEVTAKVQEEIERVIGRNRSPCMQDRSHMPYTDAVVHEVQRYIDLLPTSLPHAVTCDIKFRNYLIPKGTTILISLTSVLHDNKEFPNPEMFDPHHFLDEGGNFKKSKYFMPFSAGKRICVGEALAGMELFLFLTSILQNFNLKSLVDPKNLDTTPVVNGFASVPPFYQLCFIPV
Chain of Calcium and integrin-binding protein 1 (Homo sapiens) (Q99828 whole entry, looked up): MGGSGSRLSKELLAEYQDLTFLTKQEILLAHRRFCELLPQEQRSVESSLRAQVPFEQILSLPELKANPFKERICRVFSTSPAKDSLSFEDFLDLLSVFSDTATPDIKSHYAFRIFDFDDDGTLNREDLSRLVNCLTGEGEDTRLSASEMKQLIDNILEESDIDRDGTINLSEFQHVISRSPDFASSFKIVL
Chain of Protein phosphatase 1D (Homo sapiens) (O15297 whole entry, looked up): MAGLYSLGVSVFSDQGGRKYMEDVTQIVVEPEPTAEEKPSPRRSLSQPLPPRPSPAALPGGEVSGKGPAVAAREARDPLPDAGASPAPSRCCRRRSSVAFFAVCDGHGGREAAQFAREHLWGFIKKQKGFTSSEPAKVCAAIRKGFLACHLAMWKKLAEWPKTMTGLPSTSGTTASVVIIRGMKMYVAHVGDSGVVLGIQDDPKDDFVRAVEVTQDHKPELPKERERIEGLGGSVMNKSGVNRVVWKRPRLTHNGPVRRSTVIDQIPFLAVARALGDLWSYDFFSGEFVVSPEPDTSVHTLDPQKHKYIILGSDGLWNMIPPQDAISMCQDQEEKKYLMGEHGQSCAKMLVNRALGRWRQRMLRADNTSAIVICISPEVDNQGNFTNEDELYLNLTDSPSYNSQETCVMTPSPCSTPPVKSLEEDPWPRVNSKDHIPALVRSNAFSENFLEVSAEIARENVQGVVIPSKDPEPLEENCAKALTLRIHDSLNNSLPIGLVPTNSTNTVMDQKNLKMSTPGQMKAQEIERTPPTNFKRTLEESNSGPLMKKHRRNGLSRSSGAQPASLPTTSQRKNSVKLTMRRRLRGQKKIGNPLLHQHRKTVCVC
Chain of N-terminal Xaa-Pro-Lys N-methyltransferase 1 (Homo sapiens) (Q9BV86 whole entry, looked up): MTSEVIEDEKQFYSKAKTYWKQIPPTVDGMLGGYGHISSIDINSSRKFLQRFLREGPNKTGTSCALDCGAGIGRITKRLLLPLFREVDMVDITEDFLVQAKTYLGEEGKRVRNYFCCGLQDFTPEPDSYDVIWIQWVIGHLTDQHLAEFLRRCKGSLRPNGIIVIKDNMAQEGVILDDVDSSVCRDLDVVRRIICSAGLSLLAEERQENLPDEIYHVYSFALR

COc1ccc(C(=O)CC2(O)C(=O)Nc3c(Cl)ccc(Cl)c32)cc1 (centres undefined)
active: Potency [5] 16.9 µM and 15.1 µM | Potency [6] 2.58 µM
inactive: Potency [1] | outcome [2] | Potency [3] | Potency [4]

CC(C)c1cnn2c(NCc3ccccc3)cc(N[C@@H](CO)[C@H](O)CO)nc12
active: Potency [1] 0.186 µM | Potency [5] 3.79 µM | Potency [6] 515 nM and 186 nM
inactive: outcome [2] | Potency [3] | Potency [4]

COc1cc2nccc(Oc3ccc(NC(=O)C4(C(=O)Nc5ccc(F)cc5)CC4)cc3)c2cc1OC
inactive: outcome [2] | Potency [3] | Potency [4]
active: Potency [1] 8.29 µM | Potency [5] 2.68 µM | Potency [6] 3.65 µM and 5.25 µM

COC(=O)C1=C(C)NC(C)=C(C(=O)OCCN2CCN(C(c3ccccc3)c3ccccc3)CC2)C1c1cccc([N+](=O)[O-])c1 (centres undefined)
active: Potency [10] 8.91 µM | Potency [5] 1.55 µM
inactive: Potency [1] | Potency [7] | outcome [8] | outcome [9] | outcome [2]

C=CC(=O)Nc1cccc(Oc2nc(Nc3ccc(N4CCN(C)CC4)cc3)ncc2Cl)c1
active: Potency [1] 16.5 µM | Potency [4] 19 µM | Potency [5] 2.39 µM | Potency [6] 728 nM and 2.09 µM
inactive: outcome [2] | Potency [3]

CC(=O)SC[C@@H](C)C(=O)N1CCC[C@H]1C(=O)N[C@@H](Cc1ccccc1)C(=O)O
inactive: Potency [1] | Potency [7] | outcome [8] | outcome [9] | outcome [2] | Potency [11] | outcome [12] | max response [13] 10.6% | Potency [3] | Potency [10] | Potency [4] | Potency [6]

OCc1ccc(-c2ccc(-c3ccc(CO)s3)o2)s1
active: Potency [1] 33 µM | Potency [6] 50.2 nM and 934 nM
inactive: Potency [14] | outcome [2] | Potency [15]

CN(C)CC(C)(C)CNc1nn2c(-c3ccccc3)nnc2cc1C1CCC1
active: Potency [4] 2.13 µM | Potency [5] 8.49 µM
inactive: Potency [1] | outcome [2] | Potency [3] | Potency [6]

COC(=O)C[C@](O)(CCCC(C)(C)O)C(=O)O[C@@H]1C(OC)=C[C@]23CCCN2CCc2cc4c(cc2[C@H]13)OCO4
active: Potency [1] 0.093 µM

CNC(=O)c1c(F)cccc1Nc1nc(Nc2cc3c(cc2OC)CCN3C(=O)CN(C)C)nc2[nH]ccc12
inactive: outcome [2] | Potency [3] | Potency [4]
active: Potency [1] 7.39 µM | Potency [5] 0.425 µM | Potency [6] 5.15 µM and 7.42 µM

O=C(O)Cn1nnc(-c2cc(N3CCC(Oc4cc(F)ccc4Br)CC3)no2)n1
inactive: Potency [1] | outcome [2] | Potency [3] | Potency [4] | Potency [6]
active: Potency [5] 13.5 µM

O=C(Nc1cn[nH]c1-c1nc2ccc(CN3CCOCC3)cc2[nH]1)NC1CC1
active: Potency [1] 3.3 µM | Potency [6] 325 nM and 366 nM and 166 nM
inactive: outcome [2] | Potency [3] | Potency [4] | Potency [5]

COc1cc(C(=O)NS(=O)(=O)c2ccccc2C)ccc1Cc1cn(C)c2ccc(NC(=O)OC3CCCC3)cc12
active: Potency [7] 15.8 µM | Potency [5] 13.8 µM
inactive: Potency [1] | outcome [9] | Potency [3] | Potency [6]

Cc1[nH]nc2ccc(-c3cncc(OC[C@@H](N)Cc4ccccc4)c3)cc12
inactive: outcome [2] | Potency [3]
active: Potency [1] 1.86 µM | Potency [4] 0.674 µM | Potency [5] 9.52 µM | Potency [6] 325 nM and 263 nM

O=C1CCC[C@@H]2[C@H]3CCC[N+]4([O-])CCC[C@@H](CN12)[C@@H]34 (some centres undefined)
inactive: Potency [1] | outcome [2] | Potency [3] | Potency [6]

Clc1ccc2ncc(-c3cccc(NC4CNC4)n3)n2c1
inactive: Potency [1] | outcome [2] | Potency [3] | Potency [6]

c1nc2nc(Nc3ccc(N4CCOCC4)cc3)nc(NC3CCCCC3)c2[nH]1
inactive: outcome [2] | Potency [3]
active: Potency [1] 2.94 µM | Potency [6] 632 nM and 662 nM

C[C@]12CC[C@H](O)CC1=CCC1C2CC[C@]2(C)C(n3cnc4ccccc43)=CCC12 (some centres undefined)
inactive: Potency [1] | outcome [2] | Potency [3] | Potency [6]

COc1cccc(Nc2c(C(N)=O)cnc3c(C)cc(S(=O)(=O)c4cccc(C(=O)N(C)C)c4)cc23)c1
active: Potency [5] 0.849 µM
inactive: Potency [1] | outcome [2] | Potency [3]

CNC(=O)c1ccc(-c2cnc3ncc(Cc4ccc5ncccc5c4)n3n2)cc1F
inactive: Potency [1] | outcome [2] | Potency [3] | Potency [6]
active: Potency [5] 2.13 µM

O=C(c1ccc(Nc2nccc(-c3cc4ccccc4s3)n2)cc1)N1CCC(N2CCCC2)CC1
inactive: outcome [2] | Potency [3] | Potency [5]
active: Potency [1] 5.23 µM | Potency [6] 1.45 µM and 1.66 µM

CC1COC2(CCN(c3nc(=O)c4cc(C(F)(F)F)cc([N+](=O)[O-])c4s3)CC2)O1 (centres undefined)
inactive: Potency [1] | outcome [2] | Potency [3] | Potency [5] | Potency [6]

Cc1nc2cnc3ccc(C#Cc4cccnc4)cc3c2n1-c1ccc(C(C)(C)C#N)cc1
inactive: outcome [2] | Potency [3]
active: Potency [1] 14.7 µM | Potency [6] 7.31 µM and 148 nM

— PubChem BioAssay (NCATS)
